Reference: article PMC4336329 (PLoS ONE, 2015)
Screen size: about 310,000 compounds; about 14,000 (4.5%) showed an effect of 50% or more. Effects have a minus sign here. What follows is part of a selection rich in strong results, with near analogues and random picks from the rest.

target: human ether-à-go-go-related gene (hERG) potassium channel (human, UniProt Q12809); test: primary screen, population patch clamp on CHO cells stably expressing hERG; higher = less effect of the substance
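Note: peak tail current of the secondary pulse compared with the same well before compound.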

human ether-à-go-go-related gene (hERG) potassium channel, sequence (Q12809 whole entry, looked up): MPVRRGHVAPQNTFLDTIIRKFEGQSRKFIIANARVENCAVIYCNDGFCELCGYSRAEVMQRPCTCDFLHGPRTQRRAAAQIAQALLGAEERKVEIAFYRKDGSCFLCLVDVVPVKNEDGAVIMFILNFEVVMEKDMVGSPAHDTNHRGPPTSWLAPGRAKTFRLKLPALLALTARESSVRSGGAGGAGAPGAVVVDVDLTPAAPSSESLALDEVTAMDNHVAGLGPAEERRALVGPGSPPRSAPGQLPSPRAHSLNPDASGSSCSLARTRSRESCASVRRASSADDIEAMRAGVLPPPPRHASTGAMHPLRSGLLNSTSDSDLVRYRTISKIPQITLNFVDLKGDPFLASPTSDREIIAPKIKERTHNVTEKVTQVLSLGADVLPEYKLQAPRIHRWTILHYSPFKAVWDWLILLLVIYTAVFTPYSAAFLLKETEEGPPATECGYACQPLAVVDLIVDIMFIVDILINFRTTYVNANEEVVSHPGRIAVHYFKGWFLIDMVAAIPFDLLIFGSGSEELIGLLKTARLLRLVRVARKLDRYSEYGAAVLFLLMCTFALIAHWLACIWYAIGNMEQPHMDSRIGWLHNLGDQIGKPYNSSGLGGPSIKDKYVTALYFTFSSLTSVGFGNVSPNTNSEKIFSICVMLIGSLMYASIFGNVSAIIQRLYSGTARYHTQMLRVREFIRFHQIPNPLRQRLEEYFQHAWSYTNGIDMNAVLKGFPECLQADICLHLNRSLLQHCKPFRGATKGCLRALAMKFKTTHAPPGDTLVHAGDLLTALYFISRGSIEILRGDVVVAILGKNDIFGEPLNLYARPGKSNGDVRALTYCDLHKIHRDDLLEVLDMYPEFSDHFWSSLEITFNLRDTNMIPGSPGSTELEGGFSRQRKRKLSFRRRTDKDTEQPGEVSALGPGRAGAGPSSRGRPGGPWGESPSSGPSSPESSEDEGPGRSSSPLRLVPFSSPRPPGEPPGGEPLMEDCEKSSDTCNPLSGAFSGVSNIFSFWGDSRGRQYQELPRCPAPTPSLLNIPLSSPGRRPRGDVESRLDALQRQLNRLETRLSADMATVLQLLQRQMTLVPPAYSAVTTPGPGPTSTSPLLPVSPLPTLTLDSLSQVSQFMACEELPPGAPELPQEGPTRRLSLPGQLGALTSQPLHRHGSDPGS

Structure (SMILES) | hERG current change (%, negative = inhibition) at 10uM
Cc1cccc(OCCOC(=O)C2CCN(S(=O)(=O)c3cccs3)CC2)c1 | 6.58%
CCCCOC(=O)C[N+](C)(C)CCOC1CC2CCC1(C)C2(C)C.[Br-] (stereo not shown) | -52.7%
COc1cc(OC)cc(C(=O)NCCCCc2ccccc2)c1 | -56%
COc1cccc(-c2nc(CS(=O)(=O)CC(=O)NCCCN3CCOCC3)c(C)o2)c1 | 7.17%
COCCCNC(=S)N1CCC(NC(=O)c2ccco2)CC1 | -4.82%
O=C(CCCCn1c(=O)c2ccccc2n(Cc2ccccc2F)c1=O)NC1CCN(Cc2ccccc2)CC1 | -9.04%
O=C(Cn1nc(Cc2ccncc2)c2ccccc2c1=O)N1CCN(C(=O)c2ccco2)CC1 | -26.7%
O=C(O)c1cnn2c(C(F)F)cc(C3CC3)nc12 | 3.73%
OCC(O)CSc1nc(-c2ccccc2)nc2c1CCC2 (stereo not shown) | 2.22%
O=S(=O)(c1ccccc1)N1CCN(C(=S)NCc2ccccc2)CC1 | -50.3%
Br.CCCCn1c(=N)n(CC(=O)c2ccco2)c2ccccc21 | -41.8%
O=C(CN1C(=O)C2CC=C(Cl)CC2C1=O)Nc1ccc(C(=O)O)cc1 (stereo not shown) | 3.39%
CCN1CCCC(OC(=O)C(c2ccccc2)c2ccccc2)C1.Cl (stereo not shown) | -66.1%
Nc1cc(-c2nn[nH]n2)ccc1F | 11.6%
Cc1ccc(NC(=O)Cn2c(CCC(=O)O)ccc2-c2cccs2)cc1 | -2.61%
CCOC(=O)CCNC(=O)N1CCCC(N(C)CCc2ccc(OC)c(OC)c2)C1 (stereo not shown) | -6.37%
CC(=O)N1N=C(c2ccc(Cl)cc2)CC1c1ccco1 (stereo not shown) | 7.11%
O=C(c1cc2sccc2n1Cc1ccc(F)cc1)N1CCCc2ccccc21 | 15.3%
Cc1ccccc1CN1CCN(CC(=O)NCc2ccccc2)CC1 | -22.8%
Cc1cc(=O)oc2cc(OCC(=O)OCC(=O)NC3CC3)ccc12 | 16.4%
c1ccc(COc2ccc(-c3csnn3)cc2)cc1 | -3.17%
CN(C)C(CNC(=O)c1ccc(NS(=O)(=O)c2cccc([N+](=O)[O-])c2)cc1)c1ccco1 (stereo not shown) | 12.4%
Cl.O=C(c1ccco1)N1CCN(Cc2nnnn2CC2CCCO2)CC1 (stereo not shown) | -3.16%
O=C(N/N=C/c1ccc(OC(=O)c2cccc(Br)c2)cc1)c1cccnc1 | 11.4%

Structure (SMILES) | hERG current change (%, negative = inhibition) at 10uM
Cc1ccc(N=C(N)N=C(N)N)cc1 | 16.9%
CC(=O)N1CCN(C(=O)c2oc3ccccc3c2C)CC1 | 8.84%
CC1C(=O)N2CCCc3cc(S(=O)(=O)N4CCN(c5ccc(F)cc5)CC4)cc1c32 (stereo not shown) | -50.3%
COc1cc(C(=O)NC2CCN(Cc3ccccc3)CC2)cc(Cl)c1OC | -44.3%
CCc1nc(NCCN2CCOCC2)c(C#N)c2c1CCCC2 | -37.2%
O=C(NCc1ccco1)c1cc2cc3ccc(Cl)cc3nc2o1 | 4.32%
COc1ccc(NC(=O)/C(C#N)=C\c2cc(C)n(-c3ccc4c(c3)OCO4)c2C)cc1 | 3.77%
CCOC(=O)N1CCC(NC(=O)c2oc3c(F)cccc3c2C)CC1 | -15.4%
CCn1c(/C=C/Nc2ccccc2)[n+](CC)c2ccc(C(=O)OCC(F)(F)F)cc21.[I-] | -81.6%
COc1cc(C(=O)OCc2cc(=O)c(O)co2)ccc1OC(F)F | -12.9%
O=c1c2cn[nH]c2[nH]c(=S)n1-c1ccccc1F | 24.8%
O=C1CC(c2ccc(F)cc2)CC(O)=C1C=NCCN1CCNCC1 (stereo not shown) | 6.09%
CCOC(=O)Cc1csc(NC(=S)NC(=O)c2ccc([N+](=O)[O-])cc2)n1 | 13.8%
Cc1cccn2c(=O)c3cc(C(=O)NC4CCCCC4)n(C)c3nc12 | 12.5%
Cc1nc2ccccc2nc1Nc1cccc(Cl)c1 | 9.24%
C=CCn1c(=N)c(C(=O)OCC)cc2c(=O)n3cccc(C)c3nc21 | -72.9%
CCN1CCN(CCNC(=O)Nc2ccc([N+](=O)[O-])cc2)CC1 | -12.2%
C=CCOc1ccccc1C1C2=C(CC(C)(C)CC2=O)Nc2c1c(=O)n(C)c(=O)n2C (stereo not shown) | -3.8%
CCC(O)C1CCN(Cc2cn(-c3ccc(OC)cc3)nc2-c2cccc(F)c2)CC1 (stereo not shown) | -75.3%
O=C(NC1CCCCC1)C(c1cccs1)N(Cc1cccs1)C(=O)c1cccs1 (stereo not shown) | -12.2%
Nc1nc(-c2ccc(Cl)cc2)cn1N | -2.98%
CCOC(=O)Nc1ccc2c(c1)N(C(=O)CN1CCN(C)CC1)c1ccccc1S2.Cl | -64.4%
CCOCCCn1c(SCC(=O)NC2CCCC2)nc2ccccc2c1=O | -1.74%
CS(=O)(=O)N1CCc2cc(C(=O)Nc3ccccc3)ccc21 | -1.25%

Structure (SMILES) | hERG current change (%, negative = inhibition) at 10uM
COc1ccc(CNC2CCCc3ccccc32)c(OC)c1 (stereo not shown) | -36.9%
COC(=O)c1ccccc1NC(=O)N1CCN(C(=O)c2ccco2)CC1 | -25%
O=C(Nc1cccc(-c2ccc(N3CCOCC3)nn2)c1)c1ccc(Cl)cc1 | -3.12%
COc1ccc(CN2CCCC(CNC(=O)c3ccc(F)cc3)C2)c(C)c1C (stereo not shown) | -75.5%
CCOC(=O)N1CCN(C(=O)C2CCC(CNS(=O)(=O)c3ccccc3)CC2)CC1 (stereo not shown) | 3.18%
Cc1nc2ccccc2n1CCOc1ccc(F)cc1 | -19.8%
Br.O=C(Cn1c(NCCCO)nc2ccccc21)c1ccc(F)cc1 | -9.54%
O=C(COc1ccc2c(c1)C(=O)CC1(CCCCC1)O2)NCc1ccccn1 | -33.9%
C=CCn1c(SCC(=O)Nc2cc(C)on2)nc2sc(CC)cc2c1=O | 1.3%
CN1CCN(c2nc3c(c(=O)[nH]c(=O)n3C)n2Cc2cccc3ccccc23)CC1 | -27.6%
COc1ccccc1C(=O)OCC(=O)Nc1ccc(OC(F)F)cc1 | -32.2%
O=C(c1ccc2ccccc2n1)N1CCN(c2ccccc2Cl)CC1 | -64.8%
COC(=O)Nc1sc2c(c1C(N)=O)CCCCCC2 | 11.9%
Cc1ccc(NCc2n[nH]c(=S)n2-c2ccccc2)cc1 | 15%
COc1ccc(Cc2nnc(SCC(=O)Nc3ccc(C)cc3C)[nH]c2=O)cc1 | -16.8%
CCOc1ccc2[nH]c3c(N4CCc5ccccc5C4)ncnc3c2c1 | 5.49%
COc1ccc(CCNC(=O)c2ccc3c(c2)SC2=NS(=O)(=O)CCN23)cc1 | -60.4%
Cc1cccc(C)c1NC(=O)N1CCC(C(=O)c2ccc(F)cc2)CC1 | -22.6%
CN(C)CCn1c2c(c(SCC(=O)Nc3cccc(C(F)(F)F)c3)nc1=O)CCCC2 | -68.8%
COc1cc(O)c(C(CCN2CCCC(C)C2)c2ccc(N(C)C)cc2)c(OC)c1 (stereo not shown) | -29.5%
O=C(Nc1ccc(Br)cc1)C1C2C=CC3(O2)C1C(=O)N(CCN1CCOCC1)C3C(=O)NC1CCCCC1 (stereo not shown) | -3.6%
C=CCn1c(SCC(=O)N2CCN(C(=O)c3ccco3)CC2)nc2sc(CC)cc2c1=O | -76.3%
CN1CCN(C(=O)C2=C[C@H](c3ccc(Br)cc3)C[C@H](OCCCCO)O2)CC1 | -47.7%
O=C(Nc1cccc(-c2ccc(N3CCCCC3)nn2)c1)C(F)(F)F | -8.5%

Structure (SMILES) | hERG current change (%, negative = inhibition) at 10uM
Cn1c(=O)c(C(=O)CN2CCOCC2)c(N)n(Cc2ccccc2)c1=O | -13.2%
COc1ccc(N(C(C)C(=O)N/N=C/c2cccnc2)S(C)(=O)=O)cc1 (stereo not shown) | -3.44%
COc1ccc(S(=O)(=O)N2CCOCC2)cc1C(=O)N1CCCCC1 | -31.6%
CCN(CC)c1ccc(/C=N/NS(=O)(=O)c2ccc(CNC(C)=O)cc2)cc1 | 13.2%
C=CCNC(=S)N1CCN(CCN=CC2=C(O)CC(c3cccs3)CC2=O)CC1 (stereo not shown) | -49.1%
Cc1ccc(NC2CCCN(C(=O)c3snnc3C)C2)cc1C (stereo not shown) | 0.46%
O=C(CCS(=O)(=O)c1ccc(Br)cc1)N1CCN(c2ccc(F)cc2)CC1 | -66.3%
CC(=O)N1CCN(CC(O)COc2ccc(OCc3ccccc3)cc2)CC1 (stereo not shown) | -17.7%
Cc1nc2ccc([N+](=O)[O-])cc2c(=O)n1Cc1cccc(Br)c1 | -4.24%
COc1cc(Nc2c3c(nc4ccccc24)CCCC3)cc(OC)c1OC | -65.9%
O=C(O)c1cc(-c2ccccc2)nc(-c2ccccc2)c1 | 22.5%
CC/C(=N\NC(=S)Nc1ccc(OC)cc1)c1ccc(OC(F)F)cc1 | -4.32%
COc1ccc(C(=O)Nc2ccc(NC(=O)c3cccs3)cc2)cc1[N+](=O)[O-] | 5.49%
COc1cccc(CCNCc2cccc(C(F)(F)F)c2)c1.O=C(O)C(=O)O | -3.46%
Cc1c(C)c2ccc(OCC(=O)N3CCN(C(=O)C4COc5ccccc5O4)CC3)cc2oc1=O (stereo not shown) | -60.9%
COc1cc2cc(CN(CCCN3CCOCC3)C(=O)Nc3ccc(F)cc3)c(=O)[nH]c2cc1OC | -33.2%
Cc1ccc(S(=O)(=O)N(CC(=O)N2CCCC2)C2CCCCC2)cc1 | -37.7%
O=C(NCCc1nc2ccccc2[nH]1)/C(=C/c1ccc(F)cc1)NC(=O)c1ccco1 | -62.8%
COc1ccccc1OC(=O)c1ccc2nsnc2c1 | 8.28%
O=C(CCC1CCCCC1)NCCN1C2=NC[C@H](Cc3ccccc3)N2C[C@H]1Cc1ccc(O)cc1 | -42%
CCCCCc1cc(=O)oc2c(C(CCN3CCN(c4ccccc4)CC3)c3ccc(N(C)C)cc3)c(OC)cc(OC)c12 (stereo not shown) | 5.51%
O=C1CC(N2CCN(C/C=C/c3ccccc3)CC2)C(=O)N1CCc1ccccc1 (stereo not shown) | -58.1%
